A short description of assay [1]: qHTS assay to identify small molecule agonists of H2AX (AID 1224845; active = well fitted activation curve with a large enough effect in the signal ratio in the repeat runs, not every such curve was filed as active; the % refers to the signal ratio; also: potency is read from the fitted curve at half-maximal effect). An outline of the steps:
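Wild-type CHO-K1 cells plated overnight, then exposed 3 hr at 37C to compounds at 15 concentrations (0.76% DMSO). Lysed, then HTRF anti-pH2AX(S139)-cryptate/anti-H2AX-d2 detection after 24 hr at room temperature; emissions 665 and 620 nm.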
For orientation: qHTS replaces the single test concentration by a dilution series.

Assay [2] in a line: qHTS assay to identify small molecule agonists of the hypoxia (HIF-1) signaling pathway (AID 1224846; active = well fitted activation curve with a large enough effect in the signal ratio in the repeat runs, not every such curve was filed as active; the % refers to the signal ratio). The essentials: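 ME-180 HRE-bla reporter cells; compounds in DMSO, 17 h at 37C; read-out beta-lactamase via CCF4-AM FRET.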
A short description of assay [3]: qHTS assay to identify small molecule agonists of H2AX - cell viability counter screen (AID 1224847; calls by dose curve; also: top concentration of the series differs between compounds; nearly all actives have a fitted effect of over 30% in size). The essentials:
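Quantitative HTS viability measurement: CHO-K1 wild-type cells in serum (10% FBS) medium, short 3 hr drug exposure at 37C with 0.76% DMSO, CellTiter-Glo luminescent detection.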

Assay [4] in a line: qHTS RealTime-Glo MT Cell Viability Assay in HepG2 cells - 24 hour (AID 1224867). Also: nearly all actives have a fitted effect of over 50% in size. An outline of the steps: (§1)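 Viability was tracked continuously by NanoLuc luminescence from prosubstrate reduced by living HepG2 cells, at successive time points over 40 h of compound exposure. Cells with reagent were preincubated 5 h at 37 °C before compound addition.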
Assay [5] can be described thus: qHTS RealTime-Glo MT Cell Viability Assay in HEK293 cells - 32 hour (AID 1224868). Also: top concentration of the series differs between compounds; nearly all actives have a fitted effect of over 50% in size. An outline of the steps:
(§2)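 Viability tracked continuously by luminescence as live cells reduce a prosubstrate for NanoLuc; HEK293 cells preincubated 5 h, compound-treated at 37 C, and read at 0, 8, 16, 24, 32 and 40 h.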

Assay [6] is described as follows: A CellTox Green Cytotoxicity Assay to monitor cytotoxicity in HEK293 cells - 0 hour (AID 1224869). Also: nearly all actives have a fitted effect of over 50% in size. An outline of the steps:
(§3)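 Real-time, in one plate: 600 HEK293 cells/well with dead-cell DNA dye, pinned compound after 5 h, 37 C incubation over 40 h; viable cells give no appreciable fluorescence.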

The nature of assay [7]: qHTS RealTime-Glo MT Cell Viability Assay in HepG2 cells - 40 hour (AID 1224870). Also: nearly all actives have a fitted effect of over 50% in size. An outline of the steps:
(§4)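 HepG2 cells mixed with RealTime-Glo MT reagents (NanoLuc plus cell-permeant prosubstrate) were seeded at 600 cells/well, incubated 5 h at 37 C/5% CO2, then pinned with compounds in DMSO; nonlytic luminescence tracked viability during 40 h treatment.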

Assay [8] can be described thus: A CellTox Green Cytotoxicity Assay to monitor cytotoxicity in HEK293 cells - 40 hour (AID 1224871). Also: nearly all actives have a fitted effect of over 45% in size. An outline of the steps:
as §3

The nature of assay [9]: qHTS RealTime-Glo MT Cell Viability Assay in HEK293 cells - 16 hour (AID 1224872). The essentials:
as §2

A short description of assay [10]: qHTS RealTime-Glo MT Cell Viability Assay in HepG2 cells - 8 hour (AID 1224873). Also: nearly all actives have a fitted effect of over 55% in size. The essentials: as §4
Assay [11] can be described thus: qHTS RealTime-Glo MT Cell Viability Assay in HEK293 cells - 40 hour (AID 1224874). Also: nearly all actives have a fitted effect of over 50% in size. Conditions: RealTime-Glo luminescence; max response: hits give low values. The essentials: (§5)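 Kinetic, non-lysing viability readout. Seed HEK293 (600/well) with reagent, incubate 5 h at 37 C/5% CO2, pin 23 nL compound in DMSO, incubate at 37 C, read luminescence at 0, 8, 16, 24, 32, 40 h.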

A short description of assay [12]: A CellTox Green Cytotoxicity Assay to monitor cytotoxicity in HepG2 cells - 16 hour (AID 1224876). Also: nearly all actives have a fitted effect of over 45% in size. An outline of the steps: (§6)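 Cytotoxicity was tracked as dead-cell DNA fluorescence in HepG2 cells treated with test compounds at 37 C; each time-point value comes from one kinetic series spanning 0, 8, 16, 24, 32 and 40 h.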
Assay [13] can be described thus: qHTS RealTime-Glo MT Cell Viability Assay in HepG2 cells - 32 hour (AID 1224877). Also: nearly all actives have a fitted effect of over 55% in size. The essentials:
as §1

A short description of assay [14]: A CellTox Green Cytotoxicity Assay to monitor cytotoxicity in HepG2 cells - 24 hour (AID 1224878). Also: nearly all actives have a fitted effect of over 45% in size. The essentials: as §6
Assay [15] in a line: A CellTox Green Cytotoxicity Assay to monitor cytotoxicity in HepG2 cells - 40 hour (AID 1224879). Also: nearly all actives have a fitted effect of over 40% in size. The essentials: as §6
Assay [16] in a line: qHTS RealTime-Glo MT Cell Viability Assay in HEK293 cells - 0 hour (AID 1224880). Also: top concentration of the series differs between compounds; nearly all actives have a fitted effect of over 45% in size. The essentials: as §5
Assay [17] can be described thus: A CellTox Green Cytotoxicity Assay to monitor cytotoxicity in HEK293 cells - 32 hour (AID 1224881). Also: nearly all actives have a fitted effect of over 40% in size. An outline of the steps:
as §3

Assay [18] is described as follows: A CellTox Green Cytotoxicity Assay to monitor cytotoxicity in HEK293 cells - 24 hour (AID 1224875). The essentials:
as §3

“And” between values parts separate entries of the source, which are not always exact repeats. Identical values can stand only once. Unmarked numbers belong to inactive results. Results filed as inconclusive are left out. The source made the active and inactive calls. Unless noted, calls follow the shape of the dose curve; as a rule, active = well fitted curve in the direction sought with a large enough effect in the repeat runs; inconclusive = weak or mixed curves; inactive = no such curve, though single readings can be large; an effect the other way counts as inactive or inconclusive.
% is scaled to controls: 0 for no effect and ±100 for the full control effect.

`CCc1cccc(CC)c1N`: the Potency result in [1], in assay [3], in assay [4], in assay [5], in assay [6] and in [7] was “inactive” each time. For the same compound, the Potency result in assay [8], in assay [9], in assay [10], in [12], in assay [13] and in assay [14] was “inactive” in each case. Also, the Potency result in assay [15], in assay [16] and in [17] was “inactive” each time. For the same compound, the result in assay [2] was inactive. The max response in [11] is 1.74% and 8.01%.
`CC(O)CNCC(C)O` (stereo not drawn): the Potency result in [1], in assay [3], in [4], in assay [5], in assay [6] and in assay [7] was “inactive” each time. Also, the Potency result in assay [8], in assay [9], in assay [18], in assay [12], in assay [13] and in assay [14] was “inactive” in each case. Moreover, the Potency result in assay [15], in assay [16] and in [17] was “inactive” each time. The result in assay [2] was inactive. In addition, the max response in assay [11] is 3.16%.
On to `N[C@@H](Cc1cc(I)c(Oc2ccc(O)c(I)c2)c(I)c1)C(=O)O`, for which, in assay [2], the call was inactive. Besides, the Potency result in assay [3], in [4], in assay [5], in assay [6], in assay [7] and in assay [8] was “inactive” in each case. The Potency result in [9], in assay [10], in assay [12], in assay [13], in assay [14] and in assay [15] was “inactive” in each case. In assay [17], the Potency entry was “inactive”. The max response in [11] is -20.1% and -17.6%.
Turning to `Cc1ccc(C(C)C)cc1`, the Potency result in assay [1], in assay [3], in [4], in assay [5], in assay [6] and in assay [7] was “inactive” each time. Also, the Potency result in [8], in assay [10], in assay [12], in assay [13], in assay [14] and in assay [15] was “inactive” throughout. In addition, the Potency entry in [16] and in [17] was “inactive” throughout. For the same compound, the compound was classed as inactive in assay [2]. The max response in assay [11] is 2.75% and 28.4%.
On to `NC(=O)c1ncn([C@@H]2O[C@H](CO)[C@@H](O)[C@H]2O)n1`, for which the Potency in assay [1] is 53.2 µM (active). The Potency result in assay [3], in assay [4], in [5], in assay [6], in assay [7] and in assay [8] was “inactive” each time. Moreover, the Potency entry in assay [9], in assay [10], in [18], in assay [12], in [13] and in [14] was “inactive” each time. In addition, the Potency result in assay [15], in [16] and in [17] was “inactive” throughout. Besides, the max response in assay [11] is 2.04%.
`COc1ccc(N)c(OC)c1`: the outcome in assay [2] was inactive. Further, the Potency result in [3], in assay [4], in assay [5], in assay [6], in assay [7] and in assay [8] was “inactive” throughout. In addition, the Potency entry in assay [10], in assay [12], in assay [13], in [14], in assay [15] and in assay [16] was “inactive” in each case. For the same compound, the Potency entry in [17] is “inactive”. The max response in assay [11] was -8.13% and -8.26%.
Take `CCCN(CCC)C(=O)SCC`: the Potency entry in assay [1], in [3], in assay [4], in assay [5], in [6] and in [7] was “inactive” each time. For the same compound, the Potency result in [8], in assay [10], in [12], in assay [13], in assay [14] and in assay [15] was “inactive” each time. In addition, the Potency entry in assay [16] and in assay [17] was “inactive” in each case. The result in [2] was inactive. Also, the max response in [11] was 1.3% and 0.597%.
